From PubChem BioAssay AID894 (National Center for Advancing Translational Sciences (NCATS), 2007)
Out of some 150,000 compounds screened, about 6,500 (4.3%) were called active. Not shown: some 12% with an inconclusive outcome. Calls come from the whole dose curve; as a rule, active = well fitted inhibition curve with a large enough effect (not every such curve was filed as active); inconclusive = small, poorly fitted or top-dose-only effect, or another doubt; inactive = no such curve, though single readings can be large or run the other way. For the sample, actives were picked, then their nearest neighbours and some compounds at random.

The compounds below were run against 15-hydroxyprostaglandin dehydrogenase [NAD(+)] (Homo sapiens) (UniProt P15428) (assay: qHTS Assay for Inhibitors of HPGD (15-Hydroxyprostaglandin Dehydrogenase)). Details: purified HPGD, NADH fluorescence kinetic, PGE2 substrate; activity change, negative = inhibition: stronger effect = lower value.
Chain of 15-hydroxyprostaglandin dehydrogenase [NAD(+)] (Homo sapiens) (P15428 whole entry, looked up): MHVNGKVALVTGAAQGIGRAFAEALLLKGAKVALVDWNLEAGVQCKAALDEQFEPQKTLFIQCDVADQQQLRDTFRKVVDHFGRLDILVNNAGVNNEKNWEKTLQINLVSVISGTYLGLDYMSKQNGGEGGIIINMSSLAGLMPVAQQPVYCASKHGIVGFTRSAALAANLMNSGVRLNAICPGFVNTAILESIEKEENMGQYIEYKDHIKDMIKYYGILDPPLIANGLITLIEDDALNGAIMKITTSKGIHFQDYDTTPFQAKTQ
Method in brief: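 NADH formation kinetics: reaction with 30 uM PGE2 and 1 mM NAD+ (final), 20 nM enzyme, Tris-HCl pH 8 with Tween 20, after 15 min compound preincubation at room temperature. Fluorescence change, last versus first of five reads.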
% is set by controls: 0 for no effect and ±100 for the full control effect; potency is the fitted concentration of half-maximal effect.

Activity change, negative = inhibition, inactive:
CC(C)(C)C1CCC(=NNC(=O)c2ccc(Br)o2)CC1 (stereo not given) -11.4%
CC(=O)c1c(Nc2ccccc2)sc(C(=O)c2ccccc2)c1C -1.98%
CN(C)CCSc1nc(N)c2c3c(sc2n1)COC(C)(C)C3 -15.6%
CCCCOC(=O)c1ccc(NC(c2ccc(C)cc2)P(=O)(OC)OC)cc1 (stereo not given) -21.8%
Nc1c(C(=O)NCc2ccccc2)sc2nc3c(cc12)C(=O)CCC3 -24.2%
Cc1c(Cl)cccc1NC(=S)NCc1ccc2c(c1)OCO2 -5.45%
O=C(Oc1ccc([N+](=O)[O-])cc1)c1ccc(Cl)c(S(=O)(=O)N2CCCCC2)c1 -21.8%
COc1ccc2nc(Nc3nc(-c4cc5ccccc5oc4=O)cs3)sc2c1 -10.8%
C=CCn1c(CCNC(=O)c2cccs2)n[nH]c1=S -27.1%
Cc1ccc(C(=O)NC2CCN(C(=O)N3CCOCC3)CC2)cc1 -4.3%
COc1ccc(NC(=O)CSc2nc(NS(=O)(=O)c3ccc(C)cc3)cc(=O)[nH]2)cc1 -10.9%
COc1cc(Cl)c(S(=O)(=O)n2cnc(C)c2)cc1Cl 0.989%
Cc1nc2ccccc2nc(C)c1=NOCc1ccc(Cl)cc1Cl -8.26%
CC(C)(C)c1nc(NCC2CCCO2)c2nnn(Cc3ccccc3)c2n1 (stereo not given) -9.49%
CCCCNC(=O)C(=O)c1ccccc1NC(C)=O -11.5%
CCOC(=O)CSC1=C(C#N)C(c2sccc2C)CC(=O)N1 (stereo not given) -3.48%
COc1ccc(Nc2ncnc3ccc(OC)cc23)cc1 -4.83%
COc1ccc(S(=O)(=O)Nc2ccc3oc(C)c(C(C)=O)c3c2)cc1 -11.3%
N#C/C(C(=O)N1CCOCC1)=C1/SC(Cc2ccc(F)cc2)C(=O)N1c1ccccc1 (stereo not given) -13.3%
CN(Cc1ccccc1)C(=O)CCc1ccccc1 -14.5%
CCN1CN(Cc2ccccc2)CNC1=S -9.5%
CCOC(=O)CSc1nc2c(c(=O)n(C)c(=O)n2C)n1Cc1ccccc1F -4.76%
COc1ccc(C(=O)ON=C2c3ccccc3-c3ccccc32)cc1OC -23.4%
Cc1ccc(-c2csc3nnc(SCC(=O)NCc4ccco4)n23)cc1 -10.8%
Cc1ccc(NC(=O)NC(=O)N(C2CCCCC2)S(=O)(=O)c2ccccc2)cc1 -16%
CN(CC(=O)NCCc1ccccc1)S(=O)(=O)c1cnc[nH]1 -0.3%
Cc1cccc(NC(=S)N(CCN(C)C)C(C)c2ccco2)c1 (stereo not given) -15.4%
CCc1nnc(NC(=O)c2cccs2)s1 -9.46%
CCOc1ccc(NC(=O)c2ccc(CSc3nnnn3C)cc2)cc1 -4.67%
Cc1cc(C(=O)OCC(=O)Nc2nnc(C(C)C)s2)c2ccccc2n1 -10.9%
O=C(CC(=O)N/N=C\c1cccc(Cl)c1Cl)NCc1ccccc1 -9.68%
Cc1ccc(-n2[nH]c(C)c(/C=N/NC(=O)c3cccc([N+](=O)[O-])c3)c2=O)cc1C -25.4%
COc1cc(CC(=O)NCc2cccs2)cc(OC)c1OC -17%
Cc1ccc(S(=O)(=O)Nc2ccc3ncccc3c2)cc1 -6.64%
O=C(CSc1ccc2nnc(-c3ccccc3)n2n1)N1CCCc2ccccc21 -22.3%
CCCCc1cc2c(s1)CCCC/C2=N/O -24.8%
CCCC(C)C(=O)OCC(=O)Nc1c(Br)cc(C)cc1Br (stereo not given) -2.73%
O=C(CN(Cc1ccccc1)C(=O)c1ccc2c(c1)OCCO2)NCc1ccc2c(c1)OCO2 -6.78%
CCC(=O)Nc1c(C)n[nH]c1C -8.91%
O=C(CN1CCN(c2ccc(Cl)cc2)CC1)N1CCCC1 -1.51%
Cn1cccc1/C=C1\SC(=S)N(NC(=O)c2ccc(Cl)cc2)C1=O -8.93%
Cc1ccc(SCCC(=O)OCC(=O)Nc2ncc(Cl)cc2Cl)cc1 -8.54%
Cc1cccc(N2CCN(C(=O)c3ccccc3NC(=O)C3CCCCC3C(=O)O)CC2)c1 (stereo not given) -8.91%
COc1ccc2c(c1)c(=O)c(C(=O)c1ccc(Cl)cc1)cn2CC(=O)Nc1ccc(F)cc1 -6.67%
CS(=O)(=O)N(Cc1ccc(Cl)cc1)c1ccc(C(=O)NCCSCc2ccco2)cc1 -4.85%
COc1ccc(Nc2cc(C)nc(-n3nc(C)cc3C)n2)cc1 -0.842%
CC(C)CNC(=O)COC(=O)c1ccccc1OCC(=O)Nc1ccc(Br)cc1 -5.33%
COC(=O)c1ccc(NC(=O)CSc2nnc(CNc3ccc(OC)cc3)n2C)cc1 -6.05%
Cc1cc(C)cc(NC(=S)NCc2ccc(F)cc2)c1 -19.9%
O=C(COC(=O)/C=C/c1cccc(Cl)c1)NCCc1ccccc1 -5.17%
CCc1c(C)nc(N2CCN(Cc3ccccc3)CC2)[nH]c1=O -6.13%
CN(c1ccccc1)S(=O)(=O)c1ccc(Cl)c(C(=O)NCCc2c[nH]c3ccccc23)c1 -0.557%
Cc1ccc(-n2c(SCC(=O)Nc3ncc(Cl)cc3Cl)nc3ccccc32)cc1 -16.1%
COC(=O)c1c(NC(=O)CN2C(=O)NC(CCc3ccccc3)C2=O)sc2c1CCCCC2 (stereo not given) -23.3%
CCOc1ccc(OCC)c(NC(=O)C2CCN(S(=O)(=O)c3c(C)noc3C)CC2)c1 -8.5%
Cc1scc(C(=O)NNC(=S)NCC(C)C)c1C -5.27%
Nc1nc(NC(=O)/C=C/c2ccccc2)nn1-c1ccccc1 -3.01%
CCCC(=O)n1nc(-c2ccccc2)nc1N -7.53%
CC(=O)NC1C(Oc2ccc(C)cc2)OC2COC(c3ccco3)OC2C1O (stereo not given) 0.675%
CCOC(=O)C1=C(C)NC(=S)NC1c1cccs1 (stereo not given) -5.68%
CCOC(=O)C1CCCN(C(=O)c2cncc(Br)c2)C1 (stereo not given) -7.12%
CCc1ccccc1NC(=O)c1cccs1 -5.77%
Cc1ncn(C23CC4CC(CC(O)(C4)C2)C3)n1 -6.48%
COC(=O)C/C=C/[C@@H](C)[C@H](NC(=O)OCC(Cl)(Cl)Cl)c1ccccc1 -2.46%
COCCNc1ncnc2ccc(-c3ccccc3CN(C)C)cc12 -8.98%
Cc1ccc(NC(=O)CSCC(=O)N2CCOCC2)cc1 2.74%
COc1ccc(C(=O)Nc2nc(-c3ccc(OC)cc3)c(-c3ccc([N+](=O)[O-])cc3)s2)cc1 -12.2%
Cc1[nH]n(-c2cccc(Cl)c2)c(=O)c1/C=N/n1c(C)nc2ccccc2c1=O -20.7%
CC(C)=C1C2CCC1C1C(=O)N(NC(=O)c3ccco3)C(=O)C21 (stereo not given) -7.1%
COc1ccc(-c2cc(C(=O)NCc3ccco3)no2)cc1OC -10.4%
O=C(Nc1ccc2c(c1)OCCO2)c1ccncc1 -1.78%
CC1CCCCN1S(=O)(=O)c1ccc(S(=O)(=O)N(CC(=O)Nc2ccccc2)Cc2cccs2)cc1 (stereo not given) -10.3%
CCCCN(CC)C(=S)Nc1ccc2nc3n(c(=O)c2c1)CCCCC3 -1.94%
COC(=O)CCCC1=CC2=CC(=O)C(C)(OC(=O)c3cccs3)C(=O)C2=CN1c1ccc(CO)cc1 (stereo not given) -7.14%
CCCCC/C=C\C/C=C\CCCCCCCCCC(=O)NCC(=O)O -8.47%
Cc1ccc(CN2C(=O)N/C(=C/c3cc(C)n(-c4ccccn4)c3C)C2=O)cc1 -12.6%

Potency, active:
O=C(NCc1ccccc1Cl)C1CCC(CNc2c(N3CCCCC3)c(=O)c2=O)CC1 (stereo not given) 12.6 µM
CCC(=O)Nc1sc(C(=O)N2CCCCC2)c(C)c1C#N 4.47 µM
COc1cc(C2CC(=O)N3CN(Cc4ccccc4)CSC3=C2C#N)ccc1OCc1ccccc1 (stereo not given) 10 µM
CCS(=O)(=O)n1nc(-c2ccccc2)nc1SCc1ccccc1 14.1 µM
Cc1ccc2nc(SCc3nnc(-c4ccccc4[N+](=O)[O-])o3)c(C#N)cc2c1 1 µM
CCCCNC(=O)c1ccccc1NC(=O)c1ccccc1N(C)S(C)(=O)=O 25.1 µM
Cc1ccc(NC(=O)N2CCC(c3nc4c(nnn4Cc4c(F)cccc4Cl)c(=O)[nH]3)CC2)cc1 12.6 µM
CCSC(C)CC1C/C(=N/O)c2c(C)noc2C1 (stereo not given) 25.1 µM
O=C(NCc1ccccn1)c1cc(-c2ccccc2Cl)on1 14.1 µM
Cc1c(O)c(Br)c(C)c(O)c1Br (tested in a mixture with another compound) 0.891 µM
Cc1ccc(-c2n[nH]c(=S)n2/N=C/c2cc3c(cc2[N+](=O)[O-])OCO3)cc1 1.58 µM
CCOc1ccccc1/C=c1\sc2nc(-c3ccco3)nn2c1=O 17.8 µM
O=C(CSc1nc(-c2ccco2)cc(C(F)(F)F)n1)N1CCc2ccccc2C1 2.24 µM
COC(=O)C(NC(=O)c1ccc(OC)cc1)(Nc1ncc(S(=O)(=O)c2ccc([N+](=O)[O-])cc2)s1)C(F)(F)F (stereo not given) 15.8 µM
Oc1ccccc1/C=N/n1c(-c2cccs2)n[nH]c1=S 2.51 µM
N#CC1=C(N)OC2=C(C(=O)CCC2)C1C1CC=CCC1 (stereo not given) 20 µM
Cc1ccc2c(c1)N(C(=O)CCC(=O)N1CCc3ccccc3C1)CCO2 14.1 µM
O=C(c1ccc(S(=O)(=O)c2ccccc2)cc1)N1CCCCCC1 17.8 µM
O=C(NCc1ccccn1)c1ccc2nc(-c3ccco3)c(-c3ccco3)nc2c1 14.1 µM
